# The entries come from a sample that favours hits as a whole.
# CD40 NFkB inh = CD40 pathway inhibition in BL2 cells. 83,000 tested, 0.94% active. inhibition, % at 10 µM. BL2 NF-kB luciferase reporter, CD40L-induced, 4 h. AID 1053188;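 active = mean inhibition of at least 50% with a set share of replicates also reaching that level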
# Numbers stand for hits; - = inactive; [ ] = dose if it differs, or a comment.
SMILES,CD40 NFkB inh
COc1ccc(CNC(=O)c2noc3c2CCCCC3)cc1,-
COc1ccccc1NC(=O)N1C[C@H](O)COC[C@@H]2O[C@H](CC(=O)NCCc3ccncc3)CC[C@H]21,-
COCCNC(=O)c1ccc(Cl)c(Cl)c1,-
O=C(NCCc1ccc2c(c1)OCCO2)c1cccc(S(=O)(=O)N2CCCC2)c1,43.1
O=C(Nc1cccc(Cl)c1)N[C@H]1CC[C@@H](CCNC(=O)C2CCCC2)O[C@@H]1CO,-
Cc1ccccc1-c1ccc(C2[C@@H]3CN(S(=O)(=O)c4ccccc4C)C[C@H]2N3)cc1 (some centres undefined),-
C[C@@H]1CN([C@@H](C)CO)C(=O)Cc2cc(NC(=O)Nc3ccc(C(F)(F)F)cc3)ccc2O[C@H]1CN(C)Cc1ccccc1,-
COC(=O)c1ccc(CSc2nnc3c(Cl)cc(Cl)cn23)o1,67.1
O=C(Cc1cccnc1)N1[C@@H](CO)[C@@H]2c3ccccc3NC[C@@H]21,-
COc1cccc(/C=C/C(=O)OCC(=O)NC2CCCCCCC2)c1,-
COc1ccc(CNC(=O)C[C@H]2CC[C@@H](NC(=O)Nc3ccc4c(c3)OCO4)[C@H](CO)O2)cc1,-
C[C@@H]1CN([C@H](C)CO)C(=O)c2ccccc2-c2ccccc2CO[C@H]1CN(C)S(=O)(=O)c1cccs1,-
CCN1CC(=O)N2[C@@H](CO)[C@H](c3ccc(Br)cc3)[C@@H]2C1,-
NC(=O)c1ccc(C23CC4CC(CC(C4)C2)C3)o1,-
O=C(Cc1ccncc1)N1C[C@@H]2N[C@H](C1)C2c1ccc(-c2ccncc2)cc1 (some centres undefined),-
C[C@@H]1CN([C@@H](C)CO)C(=O)Cc2cc(NS(=O)(=O)c3ccccc3)ccc2O[C@H]1CN(C)Cc1ccc(Cl)c(Cl)c1,68.3
O=C(c1cc(-c2ccc3c(c2)OCO3)on1)N1CCOCC1,48.3
N#C[C@@H]1[C@@H](c2ccccc2)[C@@H](CO)N1C(=O)c1cccnc1,-
C[C@@H]1CN([C@H](C)CO)C(=O)Cc2cc(NS(=O)(=O)c3ccc(F)cc3)ccc2O[C@H]1CN(C)CC1CCCCC1,59
O=[N+]([O-])c1ccc(S(=O)Cc2ccccc2)c([N+](=O)[O-])c1 (centres undefined),106
Cc1ccccc1-c1ccc([C@H]2[C@H]3CN(C(=O)Nc4cccc(F)c4)CC(=O)N3[C@H]2CO)cc1,-
CN(C)C(=O)[C@H]1[C@H](CO)[C@H]2Cn3c(ccc(-c4ccncc4)c3=O)[C@H]2N1Cc1ccccc1,-
CC(C)C#Cc1ccc([C@H]2[C@H](CO)N3C(=O)CN(C(=O)NC4CCCC4)C[C@@H]23)cc1,-
CCC(=O)NC(c1ccc(OC)cc1)c1cc(Cl)c2cccnc2c1O (centres undefined),-
Cc1ccccc1C(=O)Nc1c(C(=O)N(CCN(C)C)Cc2ccco2)oc2ccccc12,-
SMILES,CD40 NFkB inh
N#Cc1ccc(-c2ccc3c(c2)[C@H]2[C@H](CCN2C(=O)C2CC2)[C@@H](CO)N3)cc1,68.1
Cc1cc(OCC(=O)OCC(=O)NCc2ccco2)ccc1Cl,31
O=C(NCCN1CCOCC1)c1cccc(S(=O)(=O)N2CCCC2)c1,-
Nn1c(-c2ccccn2)nnc1-c1ccccn1,-
COc1ccccc1S(=O)(=O)N1[C@@H]2CNC[C@H]1C2c1ccc(/C=C/c2ccccc2)cc1 (some centres undefined),-
C[C@@H]1CN([C@@H](C)CO)C(=O)c2cccc(NC(=O)C3CCCCC3)c2O[C@H]1CN(C)S(C)(=O)=O,-
CNC[C@@H]1Oc2ccc(NS(C)(=O)=O)cc2C(=O)N(C)C[C@H]1C,-
COc1ccccc1NC(=O)N1C[C@H]2[C@@H](c3ccccc31)[C@H](CO)N2Cc1ccccc1F,-
COc1ccc(NC(=O)CCc2c(C)nc3nc(C)nn3c2C)cc1,-
CN1CCN(C(=O)C[C@@H]2C[C@@H]3c4cc(NC(=O)NC5CCCCC5)ccc4O[C@@H]3[C@@H](CO)O2)CC1,-
COc1ccc(/C=N/NC(=O)c2nonc2C)cc1,63.9
COc1ccccc1C(=O)Nc1ccc2c(c1)C(=O)N(C)[C@H]1CC[C@H](CC(=O)Nc3cc(F)ccc3F)O[C@@H]1CO2,-
O=C(COC(=O)c1ccco1)Nc1ccc2c(c1)OCCO2,-
COc1ccc(C#Cc2ccc3c(c2)O[C@@H](CN(C)C(=O)CN2CCOCC2)[C@@H](C)CN([C@@H](C)CO)S3(=O)=O)cc1,-
CCSC1=NC(C)(C)C=C(C)N1,-
CC(=O)NC[C@H]1[C@@H](c2ccc(C3=CCCC3)cc2)[C@@H](CO)N1C(=O)C1CC1,-
COc1ccc(S(=O)(=O)N(C)C[C@H]2Oc3ccc(NC(=O)Nc4ccc(C(F)(F)F)cc4)cc3C(=O)N([C@@H](C)CO)C[C@@H]2C)cc1,74[25 µM]
O=C(CN1C(=O)c2ccccc2S1(=O)=O)Nc1ncccn1,-
COc1ccc(-c2ccc(C(=O)C3CC3)cc2)cc1,-
O=C(Nc1cc(F)ccc1F)N1C[C@@H]2[C@H](c3ccccc31)[C@H](CO)N2CC1CCCC1,-
Cc1nc(-c2ccc(F)cc2)c(CC(=O)N(C)CC(=O)Nc2ccc(Br)cc2C)s1,91.5
N#C[C@@H]1[C@@H](c2ccc(C#Cc3ccccc3F)cc2)[C@H](CO)N1C(=O)C1CC1,-
CC(=O)c1cc(-c2ccccc2)n(CCC(=O)NC2CCCCCCC2)c1C,-
COc1ccc(C(=O)Nc2ccc(NC(C)=O)cc2)cc1S(=O)(=O)N1CCCC1,-
COc1ccc2c3c([nH]c2c1)[C@H](CO)N(C(=O)Nc1ccc(F)cc1)CC31CCN(C(=O)c2ccccc2F)CC1,60[25 µM]
CC(C)[C@H]1C(=O)N[C@H](c2cccc(Cl)c2)CC=CC[C@H](C)Oc2ccccc2C(=O)N1C (mixture of isomers),-
O=C(C[C@H]1CC[C@H]2[C@@H](COC[C@H](O)CN2Cc2ccc3c(c2)OCO3)O1)N1CCCCC1,-
CN(C)CC(=O)Nc1ccc2c(c1)[C@@H]1C[C@H](CC(=O)N3CCCCC3)O[C@H](CO)[C@@H]1O2,-
COC(=O)c1ccc(CSc2nc3ccccc3c(=O)n2-c2ccccc2)o1,-
